Test results: PubChem BioAssay (Tox21)
Results filed as inconclusive are left out. Calls of active or inactive are those of the source. Unless noted, the call rests on the fitted dose curve.

Tests used:
[1] = Nuclear factor erythroid 2-related factor 2/antioxidant responsive element (Nrf2/ARE) small molecule agonists: qHTS cell viability counter screen in human keratinocytes (AID 1919968; active means well fitted curve in the direction sought with a large enough effect in the repeat runs; an effect the other way counts as inactive or inconclusive; further: nearly all actives have a fitted effect of over 55% in size; further: potency means the concentration at half of the fitted maximal effect)
Summary of the method: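 KeratinoSens cells (HaCaT keratinocytes stably carrying an ARE-luciferase reporter) were seeded at 1,500 cells/well and rested 5 h at 37 C/5% CO2. They were then exposed to compounds in DMSO for 23 h. Viability was read by CellTiter-Fluor fluorescence after 1 h.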

[2] = Nuclear factor erythroid 2-related factor 2/antioxidant responsive element (Nrf2/ARE) small molecule agonists: luciferase reporter gene qHTS assay in human keratinocytes (AID 1919969); further: nearly all actives have a fitted effect of over 35% in size
[3] = molecular target: Gonadotropin-releasing hormone receptor (Homo sapiens) (UniProt P30968); experiment: Human gonadotropin-releasing hormone receptor (GnRHR) small molecule agonists, calcium flux assay in GnRHR-HEK293 cells (AID 1920063); further: nearly all actives have a fitted effect of over 35% in size
Chain of Gonadotropin-releasing hormone receptor (Homo sapiens) (P30968 whole entry, looked up): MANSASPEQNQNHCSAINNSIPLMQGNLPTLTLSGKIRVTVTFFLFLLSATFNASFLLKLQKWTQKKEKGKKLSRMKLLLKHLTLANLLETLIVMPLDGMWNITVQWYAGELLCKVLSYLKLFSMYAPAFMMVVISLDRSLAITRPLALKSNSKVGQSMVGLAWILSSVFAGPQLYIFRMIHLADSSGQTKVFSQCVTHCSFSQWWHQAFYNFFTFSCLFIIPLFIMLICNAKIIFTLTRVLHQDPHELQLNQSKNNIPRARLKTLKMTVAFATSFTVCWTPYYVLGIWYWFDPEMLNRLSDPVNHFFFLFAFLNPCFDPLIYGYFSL
Summary of the method: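 HEK293 cells stably expressing human GnRHR were plated 18 h at 37 °C, loaded with calcium dye 1 h at 37 °C, then given compound in agonist mode; fluorescence (Ex/Em 480/540) read kinetically for 3 min at 1 s intervals.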

[4] = molecular target: KiSS-1 receptor (Homo sapiens) (UniProt Q969F8); experiment: Human kisspeptin (KISS1R) small molecule agonists, calcium flux assay in KISS1R-HEK293 cells (AID 1920064; active means well fitted curve in the direction sought with a large enough effect in the repeat runs; an effect the other way counts as inactive or inconclusive)
Chain of KiSS-1 receptor (Homo sapiens) (Q969F8 whole entry, looked up): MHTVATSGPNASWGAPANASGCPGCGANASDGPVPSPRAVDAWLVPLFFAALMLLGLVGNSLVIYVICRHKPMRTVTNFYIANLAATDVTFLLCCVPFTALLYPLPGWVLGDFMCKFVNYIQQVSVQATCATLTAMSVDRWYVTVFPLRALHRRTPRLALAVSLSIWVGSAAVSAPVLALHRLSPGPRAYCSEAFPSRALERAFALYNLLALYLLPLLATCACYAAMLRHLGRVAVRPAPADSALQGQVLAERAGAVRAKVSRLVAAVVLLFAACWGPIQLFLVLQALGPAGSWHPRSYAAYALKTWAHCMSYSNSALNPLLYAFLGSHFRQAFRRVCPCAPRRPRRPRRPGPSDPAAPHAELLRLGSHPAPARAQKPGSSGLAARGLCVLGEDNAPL
Summary of the method: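 HEK293 cells stably expressing human KISS1R were plated 18 h at 37 °C, loaded with calcium dye for 1 h at 37 °C, then given compound by pin tool. Fluorescence (Ex/Em 480/540) was read kinetically for 3 min.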

[5] = G protein-coupled receptor (GPCR) small molecule agonists, calcium flux assay: HEK293 wild type cell line counter screen (AID 1920065)
Summary of the method: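 Cells were plated and cultured 18 h at 37 C/5% CO2, then loaded with calcium dye for 1 h at 37 C. Compounds in DMSO were pin-transferred in agonist mode, and fluorescence (Ex/Em 480/540) was read kinetically for 3 min at 1 s intervals.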

[6] = p53 small molecule agonists, cell-based qHTS assay with human liver microsomes: qHTS cell viability counter screen (AID 1963579); further: nearly all actives have a fitted effect of over 45% in size
Summary of the method: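 Tox21 library compounds, delivered from DMSO stocks, were tested on p53RE-bla cells together with 0.5 mg/mL human liver microsomes and 0.5 mg/mL NADPH (final) over 16 h at 37 C; CellTiter-Glo luminescence served as the cytotoxicity measure.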

[7] = p53 small molecule agonists, cell-based qHTS assay with rat liver microsomes: qHTS cell viability counter screen (AID 1963580); further: nearly all actives have a fitted effect of over 45% in size
Summary of the method: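 Viability is assessed in parallel with the p53 reporter read: HCT-116 p53RE-bla cells receive compounds plus rat microsomes and NADPH (0.5 mg/mL final apiece), incubate 16 h at 37 C, and then CellTiter-Glo luminescence is recorded.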

[8] = p53 small molecule agonists, cell-based qHTS assay: qHTS cell viability counter screen (AID 1963581); further: nearly all actives have a fitted effect of over 45% in size
Summary of the method: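 p53RE-bla HCT-116 cells were exposed to compounds for 16 h at 37 C; after the beta-lactamase FRET read in the same wells, CellTiter-Glo was added and luminescence (intracellular ATP) read after 30 min at room temperature.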

[9] = cAMP Responsive Elements (CRE) small molecule agonists, cell-based qHTS assay (AID 1963590)
Summary of the method: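 CRE-bla HEK 293T cells in DMEM with 10% dialyzed FBS, NEAA, pyruvate and 25 mM HEPES were plated 18 h at 37 C/5% CO2, then exposed to compounds in DMSO for 3 h before LiveBLAzer B/G FRET substrate addition.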

[10] = cAMP Responsive Elements (CRE) small molecule antagonists, cell-based qHTS assay (AID 1963591; active means well fitted inhibition curve with a large enough effect in the signal ratio in the repeat runs, not every such curve was filed as active; the % refers to the signal ratio)
Summary of the method: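 CRE-bla HEK293T cells were plated 18 h at 37 °C/5% CO2, pinned with compound in DMSO, then stimulated with NKH477 at 0.25 uM final for 3 h. LiveBLAzer B/G FRET substrate was added and plates incubated 2 h at room temperature.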

[11] = molecular target: Beta-2 adrenergic receptor (Homo sapiens) (UniProt P07550); experiment: Adrenergic beta2 receptor (ADRB2) small molecule antagonists, cell-based qHTS assay (AID 1963592); further: series mostly up to about 92 µM; nearly all actives have a fitted effect of over 50% in size
Chain of Beta-2 adrenergic receptor (Homo sapiens) (P07550 whole entry, looked up): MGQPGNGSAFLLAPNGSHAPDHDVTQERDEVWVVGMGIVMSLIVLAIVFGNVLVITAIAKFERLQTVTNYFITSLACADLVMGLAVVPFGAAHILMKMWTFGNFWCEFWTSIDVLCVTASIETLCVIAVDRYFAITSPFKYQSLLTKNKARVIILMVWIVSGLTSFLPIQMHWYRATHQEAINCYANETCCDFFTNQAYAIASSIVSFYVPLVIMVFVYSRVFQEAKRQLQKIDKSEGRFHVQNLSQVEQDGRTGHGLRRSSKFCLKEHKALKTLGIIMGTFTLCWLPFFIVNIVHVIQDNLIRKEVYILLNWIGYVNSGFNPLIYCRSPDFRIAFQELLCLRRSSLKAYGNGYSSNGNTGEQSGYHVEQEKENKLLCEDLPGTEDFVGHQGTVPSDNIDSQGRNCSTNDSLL
Summary of the method: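 Cells (CHO, stable ADRB2 overexpression) incubated 18-20hr at 37C; compounds added from DMSO; agonist mix (1nM isoproterenol, 100uM IBMX, 25uM Ro-20-1724) added; 0.5hr RT; d2-cAMP and anti-cAMP-cryptate added; 1hr RT; 665/615 nm read.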

[12] = molecular target: D(2) dopamine receptor (Homo sapiens) (UniProt P14416); experiment: Dopamine D2 receptor (DRD2) small molecule agonists, cell-based qHTS assay (AID 1963594); further: nearly all actives have a fitted effect of over 35% in size
Chain of D(2) dopamine receptor (Homo sapiens) (P14416 whole entry, looked up): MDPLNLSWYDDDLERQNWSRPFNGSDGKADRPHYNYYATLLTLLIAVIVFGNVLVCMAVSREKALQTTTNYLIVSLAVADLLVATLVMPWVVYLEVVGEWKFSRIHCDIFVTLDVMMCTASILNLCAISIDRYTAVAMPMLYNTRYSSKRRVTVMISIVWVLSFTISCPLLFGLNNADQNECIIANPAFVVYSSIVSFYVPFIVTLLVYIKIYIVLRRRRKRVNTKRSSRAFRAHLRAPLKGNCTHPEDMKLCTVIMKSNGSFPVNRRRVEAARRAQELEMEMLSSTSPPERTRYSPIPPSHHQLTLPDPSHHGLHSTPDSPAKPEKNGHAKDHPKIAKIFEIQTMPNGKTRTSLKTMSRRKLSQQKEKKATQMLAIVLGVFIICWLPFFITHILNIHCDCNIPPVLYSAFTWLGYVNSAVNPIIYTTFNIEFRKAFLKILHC
Summary of the method: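 HEK293 cells stably expressing human DRD2, pre-treated with PDE inhibitor Ro20-1724 (0.1 mM final) and compound 10 min at room temperature, then stimulated with NKH477 (200nM […]) for 30 min. cAMP read by HTRF (665/620 nm).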

[13] = molecular target: D(2) dopamine receptor (Homo sapiens) (UniProt P14416); experiment: Dopamine D2 receptor (DRD2) small molecule antagonists, cell-based qHTS assay (AID 1963595; active means well fitted inhibition curve with a large enough effect in the signal ratio in the repeat runs, with a control signal flat; the % refers to the signal ratio)
Summary of the method: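 HTRF cAMP read-out at 665 and 620 nm emission (340 nm excitation). Antagonist mode: compounds were tested against 12 nM quinpirole in DRD2-HEK293 cells, with 200 nM NKH477 raising cAMP and 0.1 mM Ro20-1724 blocking its breakdown.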

[14] = molecular target: 5-hydroxytryptamine receptor 2A (Homo sapiens) (UniProt P28223); experiment: 5-hydroxytryptamine receptor 2A (HTR2A) small molecule antagonists, cell-based qHTS assay (AID 1963586); further: nearly all actives have a fitted effect of over 45% in size
Chain of 5-hydroxytryptamine receptor 2A (Homo sapiens) (P28223 whole entry, looked up): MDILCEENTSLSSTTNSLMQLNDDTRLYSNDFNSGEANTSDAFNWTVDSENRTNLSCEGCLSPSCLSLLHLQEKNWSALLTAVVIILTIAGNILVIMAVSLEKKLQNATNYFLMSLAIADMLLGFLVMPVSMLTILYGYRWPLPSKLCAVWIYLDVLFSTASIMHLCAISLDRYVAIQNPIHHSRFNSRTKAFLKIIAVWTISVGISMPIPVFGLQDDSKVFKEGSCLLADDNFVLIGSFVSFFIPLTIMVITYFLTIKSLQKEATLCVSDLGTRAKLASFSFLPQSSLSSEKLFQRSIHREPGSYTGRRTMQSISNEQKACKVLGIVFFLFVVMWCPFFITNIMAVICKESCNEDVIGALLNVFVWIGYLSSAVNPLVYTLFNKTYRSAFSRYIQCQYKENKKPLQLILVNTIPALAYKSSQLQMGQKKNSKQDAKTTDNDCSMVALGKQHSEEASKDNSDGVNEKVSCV
Summary of the method: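 Antagonist-mode intracellular calcium assay: DOI (4 nM) added after 5 min compound pre-incubation at room temperature to dye-loaded HTR2A-CHO cells. Fluorescence followed for 3 min, sampled every second.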

[15] = molecular target: 5-hydroxytryptamine receptor 2A (Homo sapiens) (UniProt P28223); experiment: 5-hydroxytryptamine receptor 2A (HTR2A) small molecule agonists, cell-based qHTS assay (AID 1963587); further: nearly all actives have a fitted effect of over 30% in size
Summary of the method: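 CHO cells stably expressing human HTR2A, plated 18 h, loaded with calcium dye 1 h at 37 C. Agonist mode: compounds added and intracellular calcium fluorescence recorded kinetically for 2 min at 1 sec intervals.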

[16] = molecular target: Muscarinic acetylcholine receptor M1 (Homo sapiens) (UniProt P11229); experiment: Cholinergic receptor muscarinic 1 (CHRM1) small molecule antagonists, cell-based qHTS assay (AID 1963588); further: nearly all actives have a fitted effect of over 40% in size
Chain of Muscarinic acetylcholine receptor M1 (Homo sapiens) (P11229 whole entry, looked up): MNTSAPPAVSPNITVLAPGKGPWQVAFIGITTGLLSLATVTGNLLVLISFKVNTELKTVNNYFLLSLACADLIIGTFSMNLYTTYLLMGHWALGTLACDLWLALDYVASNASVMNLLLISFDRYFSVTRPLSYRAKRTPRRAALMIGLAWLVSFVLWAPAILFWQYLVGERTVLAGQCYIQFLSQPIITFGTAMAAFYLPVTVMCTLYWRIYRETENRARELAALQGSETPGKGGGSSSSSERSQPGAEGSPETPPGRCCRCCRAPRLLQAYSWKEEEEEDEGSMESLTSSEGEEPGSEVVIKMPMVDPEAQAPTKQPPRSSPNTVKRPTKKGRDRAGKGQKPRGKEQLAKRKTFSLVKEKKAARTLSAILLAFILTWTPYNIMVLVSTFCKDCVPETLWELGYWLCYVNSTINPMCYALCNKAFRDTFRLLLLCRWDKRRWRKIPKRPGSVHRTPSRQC
Summary of the method: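 CHRM1-CHO calcium-flux assay, antagonist mode. Cells were seeded 18 h, dye-loaded 1 h at 37 C and given compound for 5 min at RT, then acetylcholine was added at 50nM. FDSS fluorescence was read 3 min; 15 concentrations, three runs.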

[17] = molecular target: Muscarinic acetylcholine receptor M1 (Homo sapiens) (UniProt P11229); experiment: Cholinergic receptor muscarinic 1 (CHRM1) small molecule agonists, cell-based qHTS assay (AID 1963589); further: nearly all actives have a fitted effect of over 35% in size
Summary of the method: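 CHO cells stably expressing human CHRM1, seeded 18 h at 37 C/5% CO2, dye-loaded 1 h at 37 C, then given compound in agonist mode; intracellular calcium fluorescence read kinetically at 1 s intervals. Fifteen concentrations, three independent runs.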

[18] = molecular target: Beta-2 adrenergic receptor (Homo sapiens) (UniProt P07550); experiment: Adrenergic beta2 receptor (ADRB2) small molecule agonists, cell-based qHTS assay (AID 1963593);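 further: CHO cells stably overexpressing human ADRB2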
Summary of the method: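 CHO cells stably over-expressing ADRB2 were plated overnight at 37C, then dosed with compounds plus a stimulation mix containing 100uM IBMX and 25uM Ro-20-1724 for 0.5hr at room temperature. cAMP was measured by HTRF competition, 1hr.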
On the % scale 0 is the no-effect control and ±100 the full control effect.

CCN1CCN(C(=O)N[C@@H](C(=O)N[C@@H]2C(=O)N3[C@@H]2SC(C)(C)[C@H]3C(=O)O)c2ccccc2)C(=O)C1=O
inactive: Potency [1] | Potency [2] | Potency [3] | Potency [4] | Potency [5] | Potency [6] | Potency [7] | Potency [8] | Potency [9] | Potency [10] | Potency [11] | Potency [12] | Potency [13]

COC(=O)CCSCCC(=O)OC
inactive: Potency [1] | Potency [2] | Potency [3] | Potency [4] | Potency [5] | Potency [6] | Potency [7] | Potency [14] | Potency [15] | Potency [16] | Potency [17] | Potency [9] | Potency [10] | Potency [11] | Potency [18] | Potency [12] | Potency [13]

c1cc(CCCc2ccncc2)ccn1
inactive: Potency [1] | Potency [2] | Potency [3] | Potency [4] | Potency [5] | Potency [6] | Potency [7] | Potency [14] | Potency [15] | Potency [16] | Potency [17] | Potency [9] | Potency [10] | Potency [11] | Potency [18] | Potency [12] | Potency [13]

CCCC1CCOC(C)S1 (centres undefined)
inactive: Potency [1] | Potency [2] | Potency [3] | Potency [4] | Potency [5] | Potency [6] | Potency [7] | Potency [8] | Potency [17] | Potency [9] | Potency [10] | Potency [11] | Potency [18] | Potency [12]

CC(=O)OCC(CCn1cnc2cnc(N)nc21)COC(C)=O
inactive: Potency [1] | Potency [2] | Potency [3] | Potency [4] | Potency [5] | Potency [6] | Potency [7] | Potency [8] | Potency [9] | Potency [10] | Potency [11] | Potency [18] | Potency [12] | Potency [13]

CCC1(C)CC(=O)NC1=O (centres undefined)
inactive: Potency [1] | Potency [2] | Potency [3] | Potency [4] | Potency [5] | Potency [6] | Potency [7] | Potency [8] | Potency [9] | Potency [10] | Potency [11] | Potency [18] | Potency [12] | Potency [13]

CC(=O)OCC(=O)[C@@]12OC(C)(C)O[C@@H]1C[C@H]1[C@@H]3C[C@H](F)C4=CC(=O)C=C[C@]4(C)[C@@]3(F)[C@@H](O)C[C@@]12C
inactive: Potency [1] | Potency [2] | Potency [3] | Potency [4] | Potency [5] | Potency [6] | Potency [7] | Potency [8] | Potency [11] | Potency [12] | Potency [13]

NC(N)=NCCN1CCCCCCC1
inactive: activity change, negative = cytotoxicity [1] -3.49% [at 0.349 µM] | activity, positive = activation [2] 3.17% [at 0.349 µM] | activity change [3] -0.022% [at 0.217 µM, hits give high values] | activation [4] 0.591% [at 0.29 µM] | activation [5] 0.864% [at 0.217 µM] | activity change, negative = cytotoxicity [6] 14.9% [at 0.249 µM] | activity change, negative = cytotoxicity [7] 0.194% [at 0.249 µM] | activity change, negative = cytotoxicity [8] -15.6% [at 0.249 µM] | activation [9] -1.51% [at 0.349 µM] | activity change, negative = inhibition [10] 0.0219% [at 0.349 µM] | activity change, negative = inhibition [11] 5.36% [at 0.349 µM] | activation [18] 1.36% [at 0.349 µM] | activity change, negative = inhibition [13] -0.0361% [at 0.348 µM]

CC[C@H]1OC(=O)[C@H](C)[C@@H](O[C@H]2C[C@@](C)(OC)[C@@H](O)[C@H](C)O2)[C@H](C)[C@@H](O[C@@H]2O[C@H](C)C[C@H](N(C)C)[C@H]2O)[C@](C)(O)C[C@@H](C)/C(=N\OCOCCOC)[C@H](C)[C@@H](O)[C@]1(C)O
inactive: Potency [1] | Potency [2] | Potency [3] | Potency [4] | Potency [5] | Potency [6] | Potency [7] | Potency [8] | Potency [9] | Potency [11] | Potency [12]

Cc1ccc(Cl)c(Nc2ccccc2C(=O)O)c1Cl
inactive: Potency [1] | Potency [2] | Potency [3] | Potency [4] | Potency [5] | Potency [6] | Potency [7] | Potency [8] | Potency [11] | Potency [18] | Potency [12] | Potency [13]

C=CCc1cc(S(=O)(=O)c2ccc(O)c(CC=C)c2)ccc1O
active: Potency [1] 61.1 µM
inactive: Potency [2] | Potency [3] | Potency [4] | Potency [5] | Potency [6] | Potency [7] | Potency [14] | Potency [15] | Potency [16] | Potency [17] | Potency [11] | Potency [12] | Potency [13]

CC(=O)Oc1cccc2c1C(=O)c1c(OC(C)=O)cc(C(=O)O)cc1C2=O
inactive: Potency [1] | Potency [2] | Potency [3] | Potency [4] | Potency [5] | Potency [6] | Potency [7] | Potency [14] | Potency [15] | Potency [16] | Potency [17] | Potency [11] | Potency [12]

O=C(O)CNC(=O)CNC(=O)CNC(=O)CSC(=O)c1ccccc1
inactive: Potency [1] | Potency [2] | Potency [3] | Potency [4] | Potency [5] | Potency [6] | Potency [7] | Potency [14] | Potency [15] | Potency [16] | Potency [17] | Potency [10] | Potency [11] | Potency [18] | Potency [12] | Potency [13]

CCCc1nc(C)c2c(=O)[nH]c(-c3cc(S(=O)(=O)N4CCN(CC)CC4)ccc3OCC)nn12
inactive: Potency [1] | Potency [2] | Potency [3] | Potency [4] | Potency [5] | Potency [6] | Potency [7] | Potency [14] | Potency [15] | Potency [16] | Potency [17] | Potency [11] | Potency [12] | Potency [13]

Nc1ccc(F)cc1
inactive: Potency [1] | Potency [2] | Potency [3] | Potency [4] | Potency [5] | Potency [6] | Potency [7] | Potency [14] | Potency [15] | Potency [16] | Potency [17] | Potency [9] | Potency [10] | Potency [11] | Potency [12] | Potency [13]
